Results: PubChem BioAssay (EPA / NIEHS)
Where “and” joins values, the source holds several entries; their conditions need not be identical. Equal entries are not always repeated. Where a structure was tested more than once in an assay, its records may differ in their call. Calls of active or inactive are those of the source. Rule for the calls: active = hit-call score of the fitted dose curve at least 0.9, where 1 is the maximum; inactive = score below 0.9.

How the values were obtained:
[1] = ATG_GLI_CIS: Attagene CIS-FACTORIAL HepG2 Assay for human Zinc Finger Protein GLI1 (AID 2282945); settings: HepG2, Attagene cis-factorial reporter mRNA, GLI element; actives raise or lower the signal
Outline: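 HepG2 cells transiently transfected with cis-promoter multiplexed reporter units report endogenous transcription factor activity. After 24 h chemical exposure, reporter mRNA was quantified by RT-PCR, 6-FAM labelling, HpaI digestion and capillary electrophoresis, with bidirectional fitting against DMSO.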

[2] = target: Bile acid receptor (Homo sapiens) (UniProt Q96RI1); assay: ATG_IR1_CIS: Attagene CIS-FACTORIAL HepG2 Assay for human Nuclear Receptor Subfamily 1 Group H Member 4 (NR1H4), IR1 submotif (AID 2282946); settings: IR1 reporter transcription, actives raise or lower the signal
Outline: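 Transient MRTU transfection, HepG2; 24 h dosing; RNA → RT-PCR → 6-FAM primer extension → HpaI digest → capillary electrophoresis fluorescence. Gain/loss of signal fitted relative to DMSO.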

[3] = ATG_GRE_CIS: Attagene CIS-FACTORIAL HepG2 Assay for human Glucocorticoid Response Elements (GRE) (AID 2282947); settings: HepG2 GRE cis-reporter, Attagene multiplex mRNA; actives raise or lower the signal
Outline: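 HepG2 cells transiently transfected with multiple cis-promoter reporter units measure endogenous TF activity; 24 h compound exposure. Reporter mRNA quantified by RT-PCR, FAM labelling, HpaI digestion and capillary electrophoresis; bidirectional fit vs DMSO baseline.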

[4] = ATG_ISRE_CIS: Attagene CIS-FACTORIAL HepG2 Assay for human Interferon Regulatory Factor 1 (IRF1) binding to an Interferon-Stimulated Response Element (ISRE) (AID 2282948); settings: HepG2 ISRE cis-reporter (Attagene), mRNA transcription readout; actives raise or lower the signal
Outline: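 Cell-based cis-reporter assay; HepG2; 24 h exposure; reporter mRNA by RT-PCR plus capillary electrophoresis fluorescence; activity in either direction scored relative to DMSO.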

[5] = ATG_M_32_CIS: Attagene CIS-FACTORIAL HepG2 Assay for M32 Transcription Factor (Internal Marker) (AID 2282949); settings: HepG2 Attagene cis-factorial M32 reporter, mRNA; actives raise or lower the signal;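 note: background control marker of the multiplexed CIS panel rather than a real target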
Outline: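 Internal background marker read-out: RT-PCR/capillary electrophoresis fluorescence of reporter transcripts from transiently transfected HepG2 cells after 24 h chemical exposure. Activity fitted bidirectionally relative to DMSO negative control.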

[6] = ATG_M_06_CIS: Attagene CIS-FACTORIAL HepG2 Assay for M06 Transcription Factor (Internal Marker) (AID 2282950); settings: HepG2 Attagene CIS-FACTORIAL M06 internal marker reporter; actives raise or lower the signal
Outline: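 Measured 24 h post-dosing in transiently transfected HepG2 cells, this internal-marker endpoint reports reporter mRNA via RT-PCR with fluorescent primer extension and capillary electrophoresis. DMSO served as negative control and baseline for bidirectional fitting.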

[7] = target: Hypoxia-inducible factor 1-alpha (Homo sapiens) (UniProt Q16665); assay: ATG_HIF1a_CIS: Attagene CIS-FACTORIAL HepG2 Assay for human Hypoxia Inducible Factor 1 (HIF1A) (AID 2282951); settings: HepG2 Attagene cis-factorial HIF1a reporter transcription; actives raise or lower the signal
Outline: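 Cis-element reporter constructs were transiently transfected into HepG2 cells, which were treated for 24 h; reporter RNA was reverse-transcribed, amplified, labelled and resolved by capillary electrophoresis.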

[8] = target: Heat shock factor protein 1 (Homo sapiens) (UniProt Q00613); assay: ATG_HSE_CIS: Attagene CIS-FACTORIAL HepG2 Assay for human Heat Shock Transcription Factor 1 (HSE) (AID 2282953); settings: HepG2 HSE cis-reporter, Attagene RNA transcription; actives raise or lower the signal
Outline: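 Reporter mRNA induction in HepG2 is measured 24 h after dosing, using transiently transfected multiplexed cis-regulated reporter units. Signal comes from capillary electrophoresis of labelled RT-PCR products, with DMSO as negative control.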

[9] = target: Paired box protein Pax-6 (Homo sapiens) (UniProt P26367); assay: ATG_Pax6_CIS: Attagene CIS-FACTORIAL HepG2 Assay for human Paired Box 6 (PAX6) (AID 2282956); settings: HepG2 CIS-FACTORIAL PAX6 reporter transcription, RNA readout; actives raise or lower the signal
Outline: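 Multiplexed cis-reporter HepG2 system; 24 h treatment; reporter mRNA read by RT-PCR/CE fluorescence; bidirectional fit vs DMSO.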

[10] = ATG_PXRE_CIS: Attagene CIS-FACTORIAL HepG2 Assay for human Pregnane X Receptor Element (PXRE) (AID 2282957); settings: HepG2 Attagene CIS-FACTORIAL PXRE reporter, mRNA; actives raise or lower the signal
Outline: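 Cis-element reporter mRNA in human hepatoma HepG2 cells is measured 24 h post-dosing by RT-PCR, primer-extension labeling and capillary electrophoresis; gain or loss of signal is fitted relative to DMSO.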

[11] = ATG_PPRE_CIS: Attagene CIS-FACTORIAL HepG2 Assay for human Peroxisome Proliferator-activated Response Element (PPRE) (AID 2282958); settings: HepG2 PPRE cis-element reporter, Attagene transcription factor profiling; actives raise or lower the signal
Outline: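 DMSO served as negative control and baseline for bidirectional curve fitting. Signal came from PPRE-regulated reporter mRNA in HepG2 cells, measured 24 h post-dosing by RT-PCR, 6-FAM primer extension and capillary electrophoresis.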

[12] = ATG_RORE_CIS: Attagene CIS-FACTORIAL HepG2 Assay for human RAR-related Orphan Receptor Element (RORE) (AID 2282959); settings: HepG2 Attagene cis-factorial RORE reporter, mRNA; actives raise or lower the signal
Outline: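 Transfect HepG2 with MRTUs; treat 24 h; extract RNA; RT with oligo(dT); PCR with reporter-specific primers; 6-FAM primer extension; HpaI digest 2 h at 37 C; capillary electrophoresis. Fit vs DMSO, bidirectional.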

[13] = ATG_Sox_CIS: Attagene CIS-FACTORIAL HepG2 Assay for human SRY-box transcription factor (SOX) (AID 2282960); settings: HepG2 Attagene cis-factorial SOX reporter, mRNA; actives raise or lower the signal
Outline: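 Fluorescence-labelled cDNA fragments from reporter transcripts, sized by CE, give the signal. Cells: HepG2, transiently transfected with cis-regulated reporter units. Exposure 24 h; DMSO negative control; bidirectional curve fitting.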

[14] = target: Transcription factor Sp1 (Homo sapiens) (UniProt P08047); assay: ATG_Sp1_CIS: Attagene CIS-FACTORIAL HepG2 Assay for human Specificity Protein 1 (Sp1) (AID 2282961); settings: HepG2 Sp1 cis-reporter transcription, actives raise or lower the signal
Outline: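 Chemicals are dosed onto HepG2 cells transfected with multiple cis-promoter reporter constructs, and after 24 h reporter RNA is reverse-transcribed, PCR-amplified and resolved by capillary electrophoresis for fluorescence quantitation; activity is scored up or down against DMSO.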

[15] = ATG_SREBP_CIS: Attagene CIS-FACTORIAL HepG2 Assay for human Sterol Regulatory Element Binding (SREBP) (AID 2282962); settings: HepG2 Attagene cis-factorial SREBP reporter, mRNA; actives raise or lower the signal
Outline: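 mRNA induction of transfected cis-promoter reporters in HepG2 cells, 24 h post-dose. Detection: RT-PCR with 6-FAM-labelled products, HpaI digest, capillary electrophoresis. DMSO served as negative control and baseline.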

[16] = target: Signal transducer and activator of transcription 3 (Homo sapiens) (UniProt P40763); assay: ATG_STAT3_CIS: Attagene CIS-FACTORIAL HepG2 Assay for human Signal Transducer and Activator of Transcription 3 (STAT3) (AID 2282963); settings: HepG2, Attagene cis-factorial STAT3 reporter transcription; actives raise or lower the signal
Outline: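 HepG2 cells transiently transfected with cis-element-driven multiple reporter transcription units; after 24 h chemical exposure, reporter mRNA measured by RT-PCR, 6-FAM primer-extension labelling, HpaI digestion and capillary electrophoresis. Bidirectional fitting versus DMSO baseline.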

[17] = ATG_TA_CIS: Attagene CIS-FACTORIAL HepG2 Assay for human TA Basal Promoter (AID 2282964); settings: HepG2 Attagene CIS-factorial TA basal promoter reporter; actives raise or lower the signal
Outline: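 Cis-factorial format in HepG2: reporters report endogenous factors, not chimeric Gal4 fusions. After 24 h treatment, reporter transcripts were measured by RT-PCR-capillary electrophoresis fluorescence, analysed bidirectionally versus DMSO.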

[18] = ATG_PBREM_CIS: Attagene CIS-FACTORIAL HepG2 Assay for human Phenobarbital-responsive Enhancer Module (PBREM) (AID 2282955); settings: HepG2 PBREM cis-reporter, Attagene multiplexed transcription; actives raise or lower the signal
Outline: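 Multiplexed cis-reporter readout in human hepatoma HepG2 cells; PBREM-regulated transcript quantified after 24 h exposure by fluorescent RT-PCR fragment analysis. Signal changes up or down fitted relative to DMSO.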

[19] = target: Hepatocyte nuclear factor 6 (Homo sapiens) (UniProt Q9UBC0); assay: ATG_HNF6_CIS: Attagene CIS-FACTORIAL HepG2 Assay for human Hepatocyte Nuclear Factor 6 (HNF6) (AID 2282952); settings: HepG2 Attagene cis-factorial HNF6 reporter transcription; actives raise or lower the signal
Outline: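 Transiently transfected HepG2 cells expressing cis-regulated reporter transcription units were exposed to chemical for 24 h in a 24-well format. Reporter transcript abundance was determined by fluorescence capillary electrophoresis.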

[20] = ATG_MRE_CIS: Attagene CIS-FACTORIAL HepG2 Assay for human Metal Responsive Element (MRE) (AID 2282954); settings: HepG2 MRE cis-reporter transcription, Attagene multiplex; actives raise or lower the signal
Outline: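 HepG2 cells transiently transfected with multiple cis-element reporter units measure endogenous MTF1-driven transcription. After 24 h compound exposure, reporter mRNA is quantified by RT-PCR with 6-FAM labelling, HpaI digestion and capillary electrophoresis; bidirectional fits versus DMSO.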

Measured: AC50

Hypoxia-inducible factor 1-alpha (Homo sapiens), sequence (Q16665 whole entry, looked up): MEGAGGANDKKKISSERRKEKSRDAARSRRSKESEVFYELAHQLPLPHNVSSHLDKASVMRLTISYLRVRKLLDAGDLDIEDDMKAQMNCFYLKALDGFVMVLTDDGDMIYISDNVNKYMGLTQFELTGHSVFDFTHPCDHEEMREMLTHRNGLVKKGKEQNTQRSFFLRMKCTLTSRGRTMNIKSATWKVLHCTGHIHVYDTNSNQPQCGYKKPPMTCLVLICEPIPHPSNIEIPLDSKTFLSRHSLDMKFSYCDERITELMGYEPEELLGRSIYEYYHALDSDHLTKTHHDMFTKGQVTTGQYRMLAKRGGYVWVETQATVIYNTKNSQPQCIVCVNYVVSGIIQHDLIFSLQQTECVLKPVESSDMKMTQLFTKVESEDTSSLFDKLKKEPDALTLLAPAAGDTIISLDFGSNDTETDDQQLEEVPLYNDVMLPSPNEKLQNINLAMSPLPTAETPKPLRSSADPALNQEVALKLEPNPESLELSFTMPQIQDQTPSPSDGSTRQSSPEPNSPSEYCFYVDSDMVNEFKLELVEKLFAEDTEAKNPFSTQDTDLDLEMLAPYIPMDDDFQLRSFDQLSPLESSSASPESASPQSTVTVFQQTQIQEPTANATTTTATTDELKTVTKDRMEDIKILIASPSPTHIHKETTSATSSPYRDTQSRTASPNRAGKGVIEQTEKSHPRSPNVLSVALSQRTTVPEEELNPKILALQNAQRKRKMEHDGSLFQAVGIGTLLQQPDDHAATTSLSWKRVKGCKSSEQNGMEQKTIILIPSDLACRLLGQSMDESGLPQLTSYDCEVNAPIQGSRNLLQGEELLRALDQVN
Hepatocyte nuclear factor 6 (Homo sapiens), sequence (Q9UBC0 whole entry, looked up): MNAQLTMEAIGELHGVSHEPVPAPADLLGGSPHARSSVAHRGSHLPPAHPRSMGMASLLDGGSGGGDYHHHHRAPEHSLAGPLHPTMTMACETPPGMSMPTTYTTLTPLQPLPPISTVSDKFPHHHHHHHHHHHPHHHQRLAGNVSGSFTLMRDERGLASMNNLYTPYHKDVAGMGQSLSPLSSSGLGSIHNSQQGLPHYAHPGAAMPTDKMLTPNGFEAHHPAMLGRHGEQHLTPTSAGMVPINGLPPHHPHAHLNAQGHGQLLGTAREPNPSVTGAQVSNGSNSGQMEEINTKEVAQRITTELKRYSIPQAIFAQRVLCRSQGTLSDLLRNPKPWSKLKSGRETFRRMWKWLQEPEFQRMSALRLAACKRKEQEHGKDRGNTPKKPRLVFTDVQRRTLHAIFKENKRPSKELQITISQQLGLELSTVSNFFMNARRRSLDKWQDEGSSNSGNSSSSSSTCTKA
Bile acid receptor (Homo sapiens), sequence (Q96RI1 whole entry, looked up): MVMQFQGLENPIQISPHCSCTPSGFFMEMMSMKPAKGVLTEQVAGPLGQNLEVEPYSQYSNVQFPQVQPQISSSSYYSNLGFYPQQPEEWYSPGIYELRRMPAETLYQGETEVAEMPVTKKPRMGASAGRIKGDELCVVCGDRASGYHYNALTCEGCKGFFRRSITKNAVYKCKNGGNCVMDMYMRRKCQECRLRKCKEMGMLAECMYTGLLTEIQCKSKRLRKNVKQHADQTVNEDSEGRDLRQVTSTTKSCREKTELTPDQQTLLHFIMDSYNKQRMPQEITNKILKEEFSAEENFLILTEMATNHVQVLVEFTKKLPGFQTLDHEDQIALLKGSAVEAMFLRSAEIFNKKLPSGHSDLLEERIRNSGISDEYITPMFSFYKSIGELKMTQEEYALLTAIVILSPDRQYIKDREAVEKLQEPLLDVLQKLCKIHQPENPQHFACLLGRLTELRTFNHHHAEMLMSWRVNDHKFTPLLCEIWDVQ
Transcription factor Sp1 (Homo sapiens), sequence (P08047 whole entry, looked up): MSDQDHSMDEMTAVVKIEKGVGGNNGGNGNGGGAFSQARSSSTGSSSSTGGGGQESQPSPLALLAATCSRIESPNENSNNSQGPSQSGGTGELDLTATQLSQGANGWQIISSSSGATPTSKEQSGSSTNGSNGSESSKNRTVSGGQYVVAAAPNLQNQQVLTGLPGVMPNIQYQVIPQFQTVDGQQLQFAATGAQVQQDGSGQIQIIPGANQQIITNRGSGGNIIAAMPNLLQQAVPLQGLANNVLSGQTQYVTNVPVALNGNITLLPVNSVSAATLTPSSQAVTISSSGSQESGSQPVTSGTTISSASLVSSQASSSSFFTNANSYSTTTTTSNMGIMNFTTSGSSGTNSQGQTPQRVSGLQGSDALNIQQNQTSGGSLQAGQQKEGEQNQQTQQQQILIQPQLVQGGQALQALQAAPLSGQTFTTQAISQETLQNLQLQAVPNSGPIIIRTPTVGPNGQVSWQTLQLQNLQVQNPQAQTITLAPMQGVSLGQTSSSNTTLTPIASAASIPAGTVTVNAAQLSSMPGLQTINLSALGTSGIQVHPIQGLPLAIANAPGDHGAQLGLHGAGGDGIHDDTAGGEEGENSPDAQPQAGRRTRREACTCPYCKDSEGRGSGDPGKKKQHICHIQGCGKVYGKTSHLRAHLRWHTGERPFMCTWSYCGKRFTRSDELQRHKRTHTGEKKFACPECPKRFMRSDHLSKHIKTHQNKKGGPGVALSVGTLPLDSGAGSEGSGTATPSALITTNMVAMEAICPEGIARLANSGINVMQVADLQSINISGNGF
Paired box protein Pax-6 (Homo sapiens), sequence (P26367 whole entry, looked up): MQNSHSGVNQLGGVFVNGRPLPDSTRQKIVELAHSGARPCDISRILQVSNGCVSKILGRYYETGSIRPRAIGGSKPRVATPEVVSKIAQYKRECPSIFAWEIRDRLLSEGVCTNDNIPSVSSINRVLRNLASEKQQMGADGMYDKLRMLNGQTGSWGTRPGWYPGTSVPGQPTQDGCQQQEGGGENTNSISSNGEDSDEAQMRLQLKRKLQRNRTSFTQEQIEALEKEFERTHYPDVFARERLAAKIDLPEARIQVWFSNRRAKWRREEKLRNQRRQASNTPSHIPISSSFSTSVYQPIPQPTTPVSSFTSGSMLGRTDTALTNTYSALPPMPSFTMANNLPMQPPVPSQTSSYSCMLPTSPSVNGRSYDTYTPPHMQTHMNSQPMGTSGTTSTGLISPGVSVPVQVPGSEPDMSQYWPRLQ
Heat shock factor protein 1 (Homo sapiens), sequence (Q00613 whole entry, looked up): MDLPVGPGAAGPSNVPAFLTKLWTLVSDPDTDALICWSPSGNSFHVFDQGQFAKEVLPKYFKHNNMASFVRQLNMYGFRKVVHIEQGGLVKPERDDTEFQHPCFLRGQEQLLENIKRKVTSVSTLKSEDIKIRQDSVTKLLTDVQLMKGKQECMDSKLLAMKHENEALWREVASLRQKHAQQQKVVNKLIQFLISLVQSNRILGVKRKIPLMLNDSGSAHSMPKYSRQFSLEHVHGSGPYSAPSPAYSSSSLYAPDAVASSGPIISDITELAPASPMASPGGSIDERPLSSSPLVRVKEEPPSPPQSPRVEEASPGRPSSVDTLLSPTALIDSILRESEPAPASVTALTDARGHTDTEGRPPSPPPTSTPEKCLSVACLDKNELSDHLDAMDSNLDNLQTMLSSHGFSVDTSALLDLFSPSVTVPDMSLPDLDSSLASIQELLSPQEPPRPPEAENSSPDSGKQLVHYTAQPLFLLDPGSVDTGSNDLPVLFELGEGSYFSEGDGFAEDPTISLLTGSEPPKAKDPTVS
Signal transducer and activator of transcription 3 (Homo sapiens), sequence (P40763 whole entry, looked up): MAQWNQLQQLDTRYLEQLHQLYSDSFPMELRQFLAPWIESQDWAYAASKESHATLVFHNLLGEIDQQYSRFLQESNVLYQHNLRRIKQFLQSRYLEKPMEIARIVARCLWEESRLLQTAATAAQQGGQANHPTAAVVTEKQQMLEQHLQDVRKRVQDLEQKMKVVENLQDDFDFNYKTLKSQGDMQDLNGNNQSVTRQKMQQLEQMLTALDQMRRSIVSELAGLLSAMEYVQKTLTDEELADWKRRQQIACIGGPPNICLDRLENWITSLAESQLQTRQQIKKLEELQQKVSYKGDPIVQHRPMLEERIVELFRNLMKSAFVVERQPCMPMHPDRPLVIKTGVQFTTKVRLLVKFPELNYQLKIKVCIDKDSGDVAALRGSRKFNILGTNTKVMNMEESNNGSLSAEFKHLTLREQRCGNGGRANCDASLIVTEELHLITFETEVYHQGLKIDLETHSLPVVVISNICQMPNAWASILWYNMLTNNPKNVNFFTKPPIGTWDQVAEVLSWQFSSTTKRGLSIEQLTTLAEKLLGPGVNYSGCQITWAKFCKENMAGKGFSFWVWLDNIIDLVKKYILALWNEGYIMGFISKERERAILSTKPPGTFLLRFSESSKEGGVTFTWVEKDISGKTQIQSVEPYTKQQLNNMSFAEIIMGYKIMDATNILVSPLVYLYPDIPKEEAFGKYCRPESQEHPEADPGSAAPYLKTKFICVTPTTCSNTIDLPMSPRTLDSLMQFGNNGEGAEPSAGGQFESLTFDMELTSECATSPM

Oc1cccc(O)c1
not listed: [18] | [19] | [20]
inactive: all other assays above

O=C(/C=C/c1ccc(O)cc1)CC(=O)/C=C/c1ccc(O)cc1
active: [2] 29 µM | [4] 8.84 µM | [8] 20.3 µM | [9] 14.6 µM | [12] 2.56 µM | [13] 25.7 µM
not listed: [19] | [20]
inactive: all other assays above

CC1=C(/C=C/C(C)=C/C=C/C(C)=C/C(=O)O)C(C)(C)CCC1
active: [4] 54.4 µM and 106 µM | [8] 50.5 µM and 93 µM | [18] 6.62 µM | [9] 42.8 µM | [10] 1.48 µM and 1.26 µM | [11] 43.6 nM and 9.62 µM | [12] 8.89 µM | [13] 51.1 µM and 24.6 µM | [14] 11.9 µM | [17] 21.4 µM
inactive: [1] | [3] | [5] | [6] | [19] | [18] | [9] | [12] | [14] | [15] | [16] | [17]

CCc1ccc(CCOc2ccc(CC3SC(=O)NC3=O)cc2)nc1 (configuration not stated)
inactive: [1] | [3] | [4] | [5] | [6] | [7] | [19] | [8] | [18] | [9] | [12] | [13] | [14] | [15] | [16] | [17]
active: [10] 6.6 µM and 1.59 µM | [15] 26.2 µM

c1ccc2c(c1)Cc1ccccc1-2
active: [10] 72.4 µM
not listed: [11] | [18] | [19] | [20]
inactive: all other assays above

Cc1ccc(S(=O)(=O)O)c(C)c1
active: [10] 27.3 µM
inactive: [1] | [3] | [4] | [5] | [6] | [7] | [19] | [8] | [20] | [18] | [9] | [10] | [11] | [13] | [14] | [15] | [16] | [17]

CCCCCCCCCCCCCCCS(=O)(=O)Oc1ccccc1
active: [10] 0.778 µM
not listed: [11] | [19] | [20]
inactive: all other assays above
